Values joined by “and” are separate entries in the source; they are usually repeats but may differ in a detail not shown here. Equal entries are not always repeated. Unmarked numbers belong to inactive results. The call rests on the fitted dose curve.

This assay can be described thus: qHTS drug screen for cell cycle checkpoint inhibitors in PARPi-resistant BRCA-mutant ovarian cancer cell lines. (AID 1963452). As to conditions: PEO1/OlaR viability, CellTiter-Glo luminescence, 96 h; hits give low values. In outline: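 PEO1, PEO4 and PEO1/OlaR ovarian cancer cells, 600 per well, exposed 96 h at 37C to a dilution series. Viability read by CellTiter-Glo luminescence, normalized to DMSO and empty wells; activity summarized as Z-AUC.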
A general note: qHTS replaces the single test concentration by a dilution series.
With `CCCCc1nc2cc(/C=C/C(=O)NO)ccc2n1CCN(CC)CC`, the Z-AUC was 0.0461.
In the case of `Cc1cnc(Nc2ccc(F)cc2Cl)nc1-c1c[nH]c(C(=O)NC(CO)c2cccc(Cl)c2)c1` (stereo not given), the Z-AUC was -0.685.
The result for `NC(=O)[C@H]1CCS[C@@H]2C[C@]3(CCCN3C(=O)Cc3ccc(NC(=O)COc4ccc(Cl)cc4Cl)cc3)C(=O)N12` reads -0.482.
The result for `CC#CC(=O)N1CCC[C@H]1c1nc(-c2ccc(C(=O)Nc3ccccn3)cc2)c2c(N)nccn12` reads -0.264; that for `FC(F)(F)c1ccc(Nc2nc(-c3c(C(F)(F)F)nc4ccccn34)cs2)cc1`, -2.12.
As for `CN1CCN(C2CCC(n3cc(-c4ccc(Oc5ccccc5)cc4)c4c(N)ncnc43)CC2)CC1` (stereo not given), the Z-AUC is -1.03.
Under `c1cn2cc(-c3ccc4cn[nH]c4c3)nc(Nc3ccc(N4CCOCC4)cc3)c2n1` stands -0.306.
Under `Cc1c(NC(=O)c2cc(C(N)=O)nc3cc(F)ccc23)c(C(F)(F)F)nn1Cc1ccc(C#N)cc1` stands -2.01.
Under `CCS(=O)(=O)N1CCN(c2ccc(Nc3ncc(C(N)=O)c(NC4CC4)n3)cc2)CC1` stands 0.319.
For the compound `CCO[C@@H]1OC(=O)C[C@@H]1NC(=O)[C@@H]1CCCN1C(=O)[C@@H](NC(=O)c1ccc(N)c(Cl)c1)C(C)(C)C`, the Z-AUC is 0.612.
The result for `CN[C@@H]1[C@H](O[C@H]2[C@H](O[C@@H]3[C@@H](O)[C@H](O)[C@@H](N=C(N)N)[C@H](O)[C@H]3N=C(N)N)O[C@@H](C)[C@]2(O)C=O)O[C@@H](CO)[C@H](O)[C@H]1O` reads 1.52; that for `c1cc(Nc2cc(C3CC3)[nH]n2)nc(Nc2ccc3nc[nH]c3c2)n1`, -1.72; that for `Cc1cccc(Oc2cnc(=O)[nH]c2)c1`, -0.692.
On to `O=C(NOCC(O)CO)c1ccc(F)c(F)c1Nc1ccc(I)cc1F` (stereo not given), for which the Z-AUC is -1.69.
Under `Nc1nccn2c(C3CCC(C(=O)O)CC3)nc(-c3cc4cccc(Cl)c4[nH]3)c12` (stereo not given) stands -0.361; under `CCNCc1nc2c(N)nc3ccccc3c2n1CC(C)(C)O`, -0.12; under `C=C1C(=O)O[C@H]2[C@H]1CC/C(C)=C/CC[C@@]1(C)O[C@@H]21`, 1.08.
With `O=C(c1ccc(/C=C/c2n[nH]c3ccccc23)cc1)N1CCNCC1`, the Z-AUC is -0.885.
Under `Nc1ccc(/C=C/C(=O)NCc2cc3cc(-c4ccc(C(=O)N5CCC(F)(F)CC5)cc4)cc(-c4ccc(F)cc4)c3o2)cn1` stands -0.388; under `CC[C@]12C=CCN3CC[C@@]4(c5cc([C@@]6(C(=O)OC)C[C@H]7C[C@@H](C(C)(F)F)CN(Cc8c6[nH]c6ccccc86)C7)c(OC)cc5N(C)[C@H]4[C@@](O)(C(=O)OC)[C@@H]1OC(C)=O)[C@@H]32`, -2.08 and -1.5.
The result for `CC(C)c1c2cc(-c3ccnc(NC4CCC(NC5CCOCC5)CC4)n3)ccc2nn1C` (stereo not given) reads -1.95; that for `COC(=O)N[C@@H](C)CNc1nccc(-c2cn(C(C)C)nc2-c2cc(Cl)cc(NS(C)(=O)=O)c2F)n1`, -0.294.
Under `COc1cc2c(NC3CCN(CC4CCCCC4)CC3)nc(N3CCCN(C(C)C)CC3)nc2cc1OCCCN1CCCCC1` stands 0.256.
On to `Cc1ccc(S(=O)(=O)Cc2nc(-c3ccc(C(=O)NCc4cccnc4)cc3)oc2C)cc1`, for which the Z-AUC was -1.97.
The result for `O=C(/C=C/c1cccc(S(=O)(=O)Nc2ccccc2)c1)NO` reads -0.934.
The result for `CS(=O)(=O)N1CCC(NC(=O)c2[nH]ncc2NC(=O)c2c(Cl)cccc2Cl)CC1` reads -1.39; that for `CNCc1ccc(-c2cc(-c3nc(-c4ccc(S(=O)(=O)C(C)C)cc4)cnc3N)on2)cc1`, 0.146.
For the compound `Cc1c(C(=O)N2CCOc3ccc(-c4ccc(N)nc4)cc3C2)ccc(S(C)(=O)=O)c1F`, the Z-AUC is 0.331.
Consider `CN(C)C/C=C/C(=O)Nc1cccc(C(=O)Nc2cccc(Nc3ncc(Cl)c(-c4c[nH]c5ccccc45)n3)c2)c1`, for which the Z-AUC is -1.57.
Under `CC1=C(CO)C(=O)O[C@@H]([C@@H](C)[C@H]2CC[C@H]3[C@@H]4C[C@H]5O[C@]56[C@@H](O)C=CC(=O)[C@]6(C)[C@H]4CC[C@]23C)C1` stands -1.4.

(Values after PubChem BioAssay (NCATS).)
